The values below come from the supplement of paper PMC8877412.

Where a name gives a salt, the structure may show the parent alone. ± gives the uncertainty stated by the source.

This assay has as its system NCC-PMP1-C1. Briefly: cell viability relative to DMSO control; higher = less growth inhibition. As to conditions: 10 µM; 72 h. How it is done:
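NCC-PMP1-C1 pseudomyxoma peritonei cells were seeded in 384-well plates coated with Matrigel and MEF (1e4 cells). Viability was read after 72 h by CCK-8 and expressed as % of the DMSO control, mean ± SD of duplicates.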
Take `N.N.[Cl][Pt][Cl]` [Cisplatin]: the cell viability was 102 ± 3.3%.

`Cc1c(N)nc(C(CC(N)=O)NCC(N)C(N)=O)nc1C(=O)NC(C(=O)NC(C)C(O)C(C)C(=O)NC(C(=O)NCCc1nc(-c2nc(C(=O)NCCC[S+](C)C)cs2)cs1)C(C)O)C(O[C@@H]1O[C@@H](CO)[C@@H](O)[C@H](O)[C@@H]1O[C@H]1O[C@H](CO)[C@@H](O)[C@H](OC(N)=O)[C@@H]1O)c1cnc[nH]1` (some centres undefined) [Bleomycin Sulfate]: the cell viability was found to be 80.5 ± 1.4%.

With `C=CCN1CC[C@]23c4c5ccc(O)c4O[C@H]2C(=O)CC[C@@]3(O)[C@H]1C5` [Naloxone HCl], the cell viability turned out to be 1.93 ± 1.3%.

Take `O=P1(NCCCl)OCCCN1CCCl` (centres undefined) [Ifosfamide]: the cell viability stood at 106.5 ± 0.13%.

Turning to `O=C(O)CCCc1ccc(N(CCCl)CCCl)cc1` [Chloroambucil], the cell viability was 87 ± 20%.

Consider `O=P1(N(CCCl)CCCl)NCCCO1` (centres undefined) [Cyclophosphamide Monohydrate], for which the cell viability is 107 ± 9.1%.

Take `Cn1c(CCCC(=O)O)nc2cc(N(CCCl)CCCl)ccc21` [Bendamustine HCl]: the cell viability was found to be 127 ± 6%.

For `O=C1C2CCN(CC2)C1(CO)CO`, the cell viability was 78.8 ± 3.1%.

`NCCCNCCSP(=O)(O)O` [Amifostine]: the cell viability stood at 95.3 ± 16%.

With `C/C=C(\C)C(=O)N[C@@H](c1ccccc1)[C@@H](O)C(=O)O[C@H]1C[C@@]2(O)[C@@H](OC(=O)c3ccccc3)[C@@H]3[C@]4(OC(C)=O)CO[C@@H]4C[C@H](O)[C@@]3(C)C(=O)[C@H](OC(C)=O)C(=C1C)C2(C)C` [Cephalomannine], the cell viability was found to be 74.9 ± 6.8%.

With `CC[C@@]1(O)C(=O)OCc2c1cc1n(c2=O)Cc2cc3ccccc3nc2-1` [Camptothecin], the cell viability turned out to be 82.2 ± 14%.

Regarding `COCC1(CO)C(=O)C2CCN1CC2` (centres undefined), the cell viability came to 115 ± 8.3%.

In the case of `CC(=O)OC12COC1CC(O)C1(C)C(=O)C(O)C3=C(C)C(O)CC(O)(C(OC(=O)c4ccccc4)C21)C3(C)C` (centres undefined) [10-Deacetylbaccatin-III], the cell viability came to 94.7 ± 12%.

For the molecule `C=C1C[C@@H]2[C@H](CC[C@]3(C)C(=O)CC[C@@H]23)[C@@]2(C)C=CC(=O)C=C12` [Exemestane], the cell viability came out at 138 ± 5.7%.

The term cell viability denotes a read-out of living cells in per cent, often relative to untreated cells.
